# Reference: ChEMBL document CHEMBL3988442, “University of Dundee, Small-Polar-MMV Screening Library” (2021)
# Out of some 48,000 compounds screened, about 13,000 (27%) showed an effect of 50% or more. This is one part of the list.
# System: Wolbachia pipientis
# Test: Anti-Wolbachia Cell-Based Screen
# Assay type: functional
# Set-up: scale not given: in the data most compounds retested in dose-response had high values
# Settings: 5 µM
row,Structure (SMILES),Percent Effect
1,Cc1cccc(-c2nc(CN3CCOCS3(=O)=O)c(C)o2)c1,4.701%
2,COCC1c2nnn(CC3CC3)c2CCN1C(=O)c1ccnnc1 (stereo unspecified),-5.349%
3,CCOCC(=O)N1C[C@H]2CN(CC3CC3)C(=O)[C@H]2C1,-26.93%
4,Cc1cnc(-c2nc(C3CCN(Cc4ccccc4O)CC3)no2)cn1,140.6%
5,NC(=O)C1(c2cnccn2)CCCN1Cc1ccc(Cl)cc1 (stereo unspecified),127.2%
6,CCN1CCN(C(=O)c2ccc3c(c2)NC(=O)CN3)[C@H]2CS(=O)(=O)C[C@H]21,7.083%
7,C[C@@H]1CN(Cc2ccccc2F)CC(C(N)=O)O1 (stereo partly specified),1.23%
8,CC1CCN(C(CNC(=O)CCn2cccn2)c2cccs2)CC1 (stereo unspecified),3.155%
9,Cc1cc(C2CCCN(CCS(=O)(=O)c3ccccc3)C2)n[nH]1 (stereo unspecified),111.9%
10,Cc1ccc(OCCC(=O)N(C)CCC#N)cc1C,-4.451%
11,Cc1n[nH]c(C2CN(CCCOc3cccc(Cl)c3)CCO2)n1 (stereo unspecified),17.53%
12,Cn1cc(N2C[C@@H]3CN(S(=O)(=O)C4CC4)C[C@@H]3C2=O)cn1,-1.09%
13,Cc1nc(CNCC2CCCN2c2cccnn2)no1 (stereo unspecified),8.82%
14,CCC(=O)N1CCc2[nH]cnc2C12CCN(C(=O)c1snnc1C)CC2,7.824%
15,CCc1noc(CNc2nc(-c3cccnc3)nc3c2CCNCC3)n1,3.724%
16,CCOc1cc(C)nc(N2CCN(Cc3nccn3CC)CC2)n1,-15.08%
17,Cn1cc(CNC[C@H]2Cn3ccnc3CO2)c2ccccc21,-9.127%
18,N#Cc1cccnc1NCc1ccc(S(=O)(=O)NCC2CCCO2)cc1 (stereo unspecified),8.527%
19,CC(NC(=O)c1cc2n(n1)CCCN(C)C2)c1cn2ccsc2n1 (stereo unspecified),-3.947%
20,Cc1occc1C(=O)N1CCC2(CCN(C(=O)c3cccnc3)C2)CC1.O=C(O)C(F)(F)F,124.8%
21,CCOCCCNC(=O)NC(C)c1ccc(-n2cncn2)cc1 (stereo unspecified),-14.96%
22,CC(=O)Nc1ccc2nc(-c3nccn3CCCN(C)C)ccc2c1,3.374%
23,O=C(NCCc1cccnc1)C1CCCN(Cc2ccco2)C1 (stereo unspecified),-20.69%
24,Cc1ccc(-c2ncc(C(=O)NCCNc3ncccn3)s2)c(C)c1,-5.367%
25,Cc1cc2c(cc1C)OC(C(=O)NCCNC(=O)C1CCCC1)C2 (stereo unspecified),-3.964%
26,O[C@@H]1CN(c2cnc3ccccc3n2)CC[C@H]1c1ccc2c(c1)OCO2,98.83%

row,Structure (SMILES),Percent Effect
1,C[C@@H]1CN(CC(C)(C)N2CCOCC2)C[C@@]1(O)C1CC1,17.03%
2,CCc1cc(CNC(=O)c2cc(NC(=O)C(C)C)ccc2Cl)[nH]n1,-9.115%
3,Cc1cnccc1N1CCCN(C(=O)CCn2ccnc2C)CC1,-14.43%
4,CS(=O)(=O)Nc1cccc(CNC(=O)c2cccs2)c1,8.71%
5,COc1ccc(Cc2ncc3c(n2)CN(C(=O)CN(C)C)C3)cc1,-15.7%
6,CCN(CC)CCNC(=O)c1ccn(COc2cc(C)cc(C)c2)n1,5.075%
7,COc1ccccc1[C@@H]1CN(Cc2nccn2C)C[C@H]1C(=O)O,-20.61%
8,NC(=O)C1CCN(C(=O)NCc2ccc(-c3ccn[nH]3)cc2)CC1,110.5%
9,COCCCNC(=O)CN(C)C(=O)c1cc(C)ccc1N(C)C(C)C,-2.233%
10,Cc1ccccc1OCCN(C)Cc1noc(CC(C)C)n1,-23.34%
11,CCNC(=O)NC1CCC(Oc2ccccc2C#N)CC1 (stereo unspecified),4.038%
12,O=C(Nc1nncs1)NC1CCOc2ccccc21 (stereo unspecified),13.17%
13,CC(C)CNC(=O)[C@H]1CCS(=O)(=O)[C@@H]2CN(CC(C)C)C[C@H]12.O=C(O)C(F)(F)F,102.6%
14,CCS(=O)(=O)CC(=O)NC(c1ccccc1)C1CCCC1 (stereo unspecified),90.5%
15,CC(=O)NCCNc1nc(-c2ccccn2)nc2c1c(C)nn2C,-13.51%
16,O=C(c1ccco1)N(c1ccc(F)cn1)C1CCOCC1,7.992%
17,Nc1cc(C(=O)NC2CCCN(CCCc3ccccc3)C2)ccn1 (stereo unspecified),96.33%
18,Cc1ccc(-c2noc(CCC3CCN(C)CC3)n2)nn1,-9.501%
19,CCSC(C)c1nc(-c2ccc(C)nn2)no1 (stereo unspecified),3.709%
20,O=C(NCCc1cccs1)NC1CCN(c2ncccn2)CC1,110.6%
21,CC1CCN(CCNC(=O)c2cncnc2C(C)C)CC1,-7.999%
22,Cc1ccc(NC(=O)CCc2ccco2)cc1N1CCOC1=O,-14.01%
23,CSC1(CNC(=O)N(C)Cc2sccc2C)CCOCC1,7.6%
24,Cc1nn(C)c(C)c1CC(=O)NCc1ccnc(OC2CCCC2)c1,-17.69%
25,O=C(CC1CCCC1)N[C@H]1CN(Cc2c[nH]cn2)C[C@@H]1C1CC1,-0.5907%
26,Cc1nnc(C(C)N2CCN(Cc3ccc4c(c3)OCO4)CC2)o1 (stereo unspecified),12.94%

row,Structure (SMILES),Percent Effect
1,CC(=O)C(Cc1ccccc1)NC(=O)CSc1nncn1C (stereo unspecified),8.647%
2,CC(C)(C)OC(=O)NCC1CCCCN1Cc1cccnc1 (stereo unspecified),4.728%
3,CS(=O)(=O)N1CCC(NC(=O)COc2ccc(Br)cc2Cl)CC1,124.9%
4,Cc1occc1C(=O)N1CCC2(CC1)CC(c1cccnc1)C(=O)N2C (stereo unspecified),-9.568%
5,CN(Cc1cnn(C)c1)C(=O)CN1CCCC1Cn1cncn1 (stereo unspecified),-17.06%
6,CCc1nc(C2CCCN(C(=O)c3ccc(O)nc3)C2)no1 (stereo unspecified),94.4%
7,COc1cccc(COCC(=O)N2CCCC(n3cccn3)C2)c1 (stereo unspecified),17.54%
8,Cc1ncsc1CN1C[C@@H]2COC[C@]2(C(=O)NCc2cccnc2)C1.O=C(O)C(F)(F)F.O=C(O)C(F)(F)F,4.251%
9,Cc1cccc(NC(=O)N2CCC3(CCC(C(=O)N(C)C)O3)CC2)c1 (stereo unspecified),100.6%
10,Cc1nn(C)cc1NC(=O)CN1CCC(Oc2cnccn2)CC1,129.5%
11,COc1ccc(-n2nc(C(C)C)nc2Cn2cncn2)cc1,2.008%
12,Cc1ccc(S(=O)(=O)N2CC[C@@H]3C[C@H](NC(=O)c4[nH]ncc4Br)[C@@H]32)cc1,95.45%
13,O=S(=O)(NCC(O)c1cccs1)c1ccccc1Cl (stereo unspecified),2.157%
14,CCC1=N[C@@]2(CC[C@@H]3CN(S(=O)(=O)CC(C)C)C[C@@H]32)C(=O)N1C,-2.639%
15,COCCCC(=O)Nc1[nH]nc(-c2ccncc2)c1C,2.915%
16,Cn1c(N)nnc1SCc1c(F)cccc1Br,-12.74%
17,CN1CCC(NC(=O)c2cc(C3CCCCC3)nc3ccccc23)CC1,113.5%
18,Cc1ccc(OCC(O)Cn2ncc3cnn(C)c(=O)c32)cc1 (stereo unspecified),-11.22%
19,CCC1CN(CCCO)c2ccccc2O1 (stereo unspecified),49.62%
20,CCNC(=O)N(C)C(c1ccccc1)c1ccccn1 (stereo unspecified),96.55%
21,CC(C)(C)OC(=O)N1CCCCC1C(=O)NCc1cc[nH]n1 (stereo unspecified),-6.483%
22,CCc1cnc(CN(C)C2CCN(CCS(C)(=O)=O)C2)o1 (stereo unspecified),-2.122%
23,CNC(=O)[C@@]12CCC3(CCN(S(C)(=O)=O)CC3)[C@@H]1CN(C(C)=O)C2,110.1%
24,CC(C)OC[C@H]1CCC[C@]12CN(C(=O)C1CCOCC1)CCO2,106.2%
25,CCCC1(CO)CCCN(C(=O)CCCn2nc(C)cc2C)C1 (stereo unspecified),0.5939%
26,Cc1cnc(CC2COCCN(Cc3nccn3C)C2)cn1 (stereo unspecified),117.2%

row,Structure (SMILES),Percent Effect
1,CC(=O)N1CCO[C@@H]2CN(C(=O)NCc3cccnc3)CC[C@@H]2C1.O=C(O)C(F)(F)F,-5.554%
2,CC(=O)N1CC[C@@]2(O)CCCC[C@H]2[C@@H]1c1ccc2c(c1)OCO2,121.2%
3,Cc1noc(C)c1S(=O)(=O)N1C[C@@H](C(=O)O)[C@H](c2ccccn2)C1,-14.24%
4,CCCn1nccc1-c1nccnc1CC1CCN(C(C)=O)C1 (stereo unspecified),94.67%
5,c1csc(-c2noc(C3CCCOC3)n2)c1 (stereo unspecified),-23.77%
6,Cc1cc(NC(=O)NCC(O)c2ccc(Cl)cc2Cl)n(C)n1 (stereo unspecified),1.838%
7,CC(C)OCCC1CCCCN1S(C)(=O)=O (stereo unspecified),3.961%
8,COCC1Cn2nnc(-c3cnn(C)c3)c2CN1Cc1ccsc1.O=C(O)C(F)(F)F (stereo unspecified),97.96%
9,CNc1ncc(CN(C)Cc2cc(O)c3cccc(Cl)c3n2)cn1,-16.65%
10,O=C(c1ccc2sccc2c1)N1CCC(C(=O)O)(n2ccnc2)CC1,-1.881%
11,Cc1cc(-c2n[nH]c3c2CN(S(=O)(=O)c2ccsc2)CC3)c(C)o1,6.081%
12,CCN(CC1CCOCC1)C(=O)Cn1ccccc1=O,-19.1%
13,CC(=O)N1CCN(CC(C)(O)c2cccc(C(F)(F)F)c2)CC1 (stereo unspecified),108.1%
14,COc1cccc(NC(=O)c2nc3ccccc3n(C)c2=O)c1,124.2%
15,O=C(NCc1ccccc1CN1CCCC1)Nc1cccnc1,1.889%
16,Cc1nc(CN(C)C2CCN(Cc3cnc(C)s3)C2)no1 (stereo unspecified),106.5%
17,Cc1c(CCC(=O)N2CCCC2c2ccnc(N(C)C)c2)cnn1C (stereo unspecified),100.7%
18,Cc1nn(C)cc1CN1CCc2nc3sccc3c(=O)n2CC1,108%
19,CCCNc1ccc(C(=O)NCCc2cccc(OC)c2)cn1,121.7%
20,Cc1nc(-c2cccc(C(=O)N(C)CC(C)O)c2)cs1 (stereo unspecified),-6.133%
21,CN(C)C(=O)CNC(=O)c1cc2c(s1)CCN2S(C)(=O)=O,110.9%
22,COc1cccc(-c2cccc(CN3C[C@@H]4CC[C@H](C3)N(C)C4=O)c2)c1,5.514%
23,Cc1noc(C2CN(CC(=O)NCC3CCCO3)C2)n1 (stereo unspecified),9.756%
